# High-throughput results (PubChem BioAssay)
# Compounds with a hit are over-represented: about 1.1% of the library has one in this group of screens.
# SRC2 inh – inhibits human steroid receptor coactivator 2. inhibition, % at 9 µM. HEK293 GAL4-SRC2 luciferase reporter, luminescence. Q15596. 370,000 tested, 0.17% active. AID 651957;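 active = inhibition above the mean inhibition of all tested compounds plus 3 SD, set per campaign, cut at about 52% in these data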;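 also: 0% = DMSO treated cells and 100% = cells given Gossypol at 36 µM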
# NCOA3 inh – inhibits human SRC3 coactivator; HEK293 GAL4-SRC3 luciferase reporter, luminescence; inhibition, % at 3.6 µM; 360,000 tested, 0.17% active; AID 588352;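 active = inhibition above a per-campaign cutoff, the mean of all compounds plus 3 SD, cut at about 60% in these data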;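 also: 0% = DMSO-treated cells and 100% = gossypol-treated cells at 36 µM; higher means less SRC3-driven luciferase light from the GAL4 reporter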
# NR5A2 inv ag – NR5A2 inverse agonism in reporter assay. O00482. 360,000 tested, 0.13% active. HEK293T StAR-luciferase reporter, LRH-1 transfected, 24 h. inhibition, % at 3.6 µM;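 active = inhibition above the mean inhibition of all tested compounds plus 3 SD, cut at about 73% in these data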;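 also: 0% = DMSO wells and 100% = reporter-only cells lacking LRH-1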
# Target sequence (O00482 whole entry, looked up): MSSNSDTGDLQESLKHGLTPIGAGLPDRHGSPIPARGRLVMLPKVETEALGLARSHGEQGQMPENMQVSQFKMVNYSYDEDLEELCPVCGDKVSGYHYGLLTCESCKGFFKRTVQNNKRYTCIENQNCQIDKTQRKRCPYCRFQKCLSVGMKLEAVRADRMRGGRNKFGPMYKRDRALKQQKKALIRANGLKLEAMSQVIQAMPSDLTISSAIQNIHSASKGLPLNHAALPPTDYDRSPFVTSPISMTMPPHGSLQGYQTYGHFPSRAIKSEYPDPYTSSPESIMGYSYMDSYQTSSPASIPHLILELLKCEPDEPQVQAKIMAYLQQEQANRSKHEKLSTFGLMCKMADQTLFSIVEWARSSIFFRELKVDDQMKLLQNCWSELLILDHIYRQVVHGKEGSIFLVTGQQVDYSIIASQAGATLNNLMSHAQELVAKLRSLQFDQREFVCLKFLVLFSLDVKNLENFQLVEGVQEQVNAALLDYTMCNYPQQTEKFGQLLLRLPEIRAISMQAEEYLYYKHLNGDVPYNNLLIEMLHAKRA
# GalR3 antag – human GalR3 antagonism; O60755; HEK293 GalR3-CNG cAMP membrane potential fluorescence; galR3 body fused to GalR1 C-terminus; inhibition, % at 3 µM; 360,000 tested, 0.44% active; AID 651719;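 active = inhibition above the screen-wide average plus 3 SD, cut at about 13% in these data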;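 also: forskolin and galanin both at EC90 stimulate the cells; cAMP rise reported by CNG channel membrane potential dye signal; 0% = forskolin plus galanin with DMSO and 100% = forskolin alone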
# NR2F2 inh – NR2F2 (human) inhibition, primary screen; 370,000 tested, 0.7% active; P24468; HEK293T NGFI-A luciferase reporter, luminescence; AID 686940; inhibition, % at 8.6 µM;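 active = inhibition above a per-plate cutoff, mean inhibition of test wells between control levels plus 3 SD, cut at about 38% in these data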;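 also: cells cotransfected with COUP-TFII expression vector driving the NGFI-A reporter; 0% = median of COUP-TF2 test wells and 100% = reporter-only cells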
# SRC1 inh – inhibits human SRC1 coactivator; Q15788; HEK293 GAL4-SRC1 luciferase reporter, luminescence; inhibition, % at 3.6 µM; 360,000 tested, 0.12% active; AID 588354;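 active = inhibition above the campaign mean plus 3 SD, with each screening campaign given its own cutoff, cut at about 60% in these data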;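 also: 0% = DMSO treated cells and 100% = gossypol at 36 µM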
# GalR3 conf – confirmation of human galanin receptor 3 antagonists | shares compounds with GalR3 antag | HEK293 GalR3 CNG cAMP biosensor, membrane potential fluorescence; galR3 fused to GalR1 carboxy tail; challenged with forskolin and galanin at EC90 | inhibition, % at 3 µM | 1,600 tested, 59% active;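 active = inhibition above the primary screen's cutoff, the mean inhibition of all screened compounds plus 3 SD, cut at about 13% in these data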;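 also: 0% = forskolin plus galanin and 100% = forskolin alone with DMSO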
# HEK-CNG parental – counter-screen for GalR3 antagonists: nonspecific agonists in parental HEK-CNG cells; shares compounds with GalR3 antag; HEK293-CNG parental cells, cAMP membrane potential fluorescence; normalised: DMSO wells 0%, forskolin wells 100%; activation, % at 3 µM; 1,600 tested, 10% active; AID 652268; in the data active = activation above about 1.3%
# Gal4-VP16 ctr – counter-screen for COUP-TFII antagonists: inhibitors of VP16; inhibition, % at 8.5 µM; HEK293 Gal4-VP16 luciferase reporter, luminescence; 2,500 tested, 25% active; shares compounds with NR2F2 inh; in the data active = inhibition above about 13%
# COUP-TFII conf – confirmation of human COUP-TFII (NR2F2) inhibitors | shares compounds with NR2F2 inh | HEK293 NGFI-A luciferase reporter, luminescence | inhibition, % at 8.5 µM | 2,500 tested, 45% active;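 active = mean inhibition over three repeats above a set limit taken from the earlier primary screen, cut at about 38% in these data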;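 also: 100% = cells given the luciferase reporter alone without the COUP-TF2 vector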
# Starred values were filed as active, the others as inactive; x = not tested or not shown.
SMILES,SRC2 inh,NCOA3 inh,NR5A2 inv ag,GalR3 antag,NR2F2 inh,SRC1 inh,GalR3 conf,HEK-CNG parental,Gal4-VP16 ctr,COUP-TFII conf
O=C1COc2ccc(S(=O)(=O)CCC(=O)N3CCN(c4cccc(C(F)(F)F)c4)CC3)cc2N1,12.8,30.1,-12.9,-2.4,27.4,20.7,x,x,x,x
O=C(Nc1ccc(Cl)cc1)c1ccc(CN2CCc3ccccc3C2)cc1,-15.7,-23.0,9.6,107.5*,41.4*,-21.2,102.2*,-0.5,-108.8,11.8
CCNc1nc2c(c(=O)n(C)c(=O)n2C)n1Cc1ccc(Cl)cc1,25.9,15.0,28.7,21.5*,52.9*,24.8,71.4*,0.1,5.5,36.5
N#Cc1cccc(C(=O)C(=O)N2CCC(Cc3ccccc3)CC2)c1,-0.1,x,13.6,-6.6,8.6,x,x,x,x,x
COc1ccc(CC2(CO)CCN(CC3=Cc4cc(Cl)ccc4OC3)CC2)cc1,18.1,11.4,19.7,69.6*,63.7*,-11.6,75.7*,2.2*,-7.6,45.4*
CCN(CC(=O)NCc1ccc(F)cc1)C(=O)c1ccc(C)o1,-6.7,-9.2,9.7,-7.7,-10.2,-3.2,x,x,x,x
COc1ccc2sc(N(CCCN(C)C)C(=O)c3nc4ccccc4s3)nc2c1,-18.6,-36.1,-9.8,-4.7,-8.8,-29.0,x,x,x,x
COc1ccc(-n2c(-c3ccc(Cl)cc3)c[n+]3c2CCCCC3)cc1,24.2,12.2,10.3,-5.3,28.6,2.4,x,x,x,x
NC(=O)c1c(-c2ccc(Cl)cc2Cl)csc1NC(=O)Cc1ccccc1,9.6,12.8,15.1,95.1*,73.5*,8.2,113.4*,-1.1,-22.7,53.6*
O=C(CSc1nn(-c2ccccc2)c(=S)s1)Nn1cnnc1,-9.8,14.7,1.0,-4.2,-2.8,-0.2,x,x,x,x
Cc1ccnc(Nc2nc(-c3sc(C)nc3C)cs2)c1,18.8,-15.8,-79.1,31.8*,70.4*,-32.5,35.6*,0.1,-139.5,44.3*
CC(=O)c1c(C)[nH]c(C(=O)OCCCCN2C(=O)c3ccccc3C2=O)c1C,20.0,30.3,10.7,19.6*,52.9*,16.1,59.6*,-0.4,-0.3,60.5*
O=C(c1cc2sccc2n1Cc1ccc(F)cc1)N1CCN(c2nc3ccccc3s2)CC1,35.6,17.6,25.3,17.4*,55.9*,9.9,73.4*,0.8,4.4,29.4
COc1ccc(NS(=O)(=O)c2ccc(OC)c(N(C)S(=O)(=O)c3ccc(Cl)cc3)c2)cc1,33.9,25.6,40.5,24.8*,57.1*,-3.7,61.9*,-0.2,-6.6,21.4
O=c1cc(CSc2nnc(-c3cccs3)n2Cc2ccccc2)nc2sc3ccccc3n12,28.5,10.2,26.7,73.6*,61.8*,0.1,107.5*,0.2,-8.0,15.4
CC(=O)c1c(C)[nH]c(C(=O)OCc2ccccc2)c1C,-36.4,-36.0,-60.6,1.6,-25.4,-51.9,x,x,x,x
CC(=O)c1ccc(N2CCN(S(=O)(=O)c3ccc4c(c3)CC(C)N4C(C)=O)CC2)cc1 (stereo not drawn),5.4,18.9,40.5,98.5*,58.9*,12.8,105.6*,-0.3,-2.1,44.3*
O=C(NC(=S)Nc1ccc(CN2CCOCC2)cc1)c1ccc([N+](=O)[O-])cc1Cl,-39.9,15.2,13.0,-5.8,1.3,-8.5,x,x,x,x
COC(=O)c1c(-c2ccccc2)noc1-c1ccccc1,-18.4,-5.5,-8.2,-0.8,-4.8,-19.6,x,x,x,x
